Rows were chosen to be rich in hits. Some 11% of all compounds tested hit in one or more screens of this group.
NPR1 antag – Natriuretic polypeptide receptor (hNpr1) antagonism - Primary qHTS; Atrial natriuretic peptide receptor 1 (Homo sapiens), P16066; hit rate 1.6% among 76,000; HEK293 hNpr1 GloSensor cGMP, ANP-stimulated luminescence; Potency, µM (doses to about 46.3 µM), inactives show at the top dose activity change, negative = inhibition, most hits filed as inhibitors; calls by dose curve; further: nearly all actives have a fitted effect of over 60% in size
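Compound pre-incubated 30 min at room temperature on GloSensor-loaded HEK293 cells stably carrying hNpr1 and the pGS-40F cGMP biosensor. Stimulation uses hNppA at 0.1 nM final; luminescence is taken at baseline and 20 min post-agonist.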
3T3 cytotox – Cytotoxic Profiling in NIH 3T3 Cell Line of Diverse Libraries Using Quantitative High-Throughput Screening; NIH 3T3 viability, CellTiter-Glo ATP luminescence, 48-72 h; Potency, µM (highest dose often 96.7 µM), for inactives: at the top dose activity change, negative = cytotoxicity, actives largely listed as inhibitors; hit rate 4.3% among 94,000; AID 1345082, 2018; further: nearly all actives have a fitted effect of over 55% in size
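Mouse fibroblast NIH 3T3 cells, 400 per well, received compound via pintool and were incubated for 48 or 72 hr prior to CellTiter-Glo ATP luminescence measurement.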
Luciferase inh – Firefly luciferase inhibition profiling of diverse chemical library using quantitative high-throughput screening | hit rate 2.5% among 76,000 | Potency, µM (highest dose often 115 µM), most hits filed as inhibitors | purified P. pyralis luciferase, luminescence, biochemical; further: nearly all actives have a fitted effect of over 65% in size
Target sequence (P08659 whole entry, looked up): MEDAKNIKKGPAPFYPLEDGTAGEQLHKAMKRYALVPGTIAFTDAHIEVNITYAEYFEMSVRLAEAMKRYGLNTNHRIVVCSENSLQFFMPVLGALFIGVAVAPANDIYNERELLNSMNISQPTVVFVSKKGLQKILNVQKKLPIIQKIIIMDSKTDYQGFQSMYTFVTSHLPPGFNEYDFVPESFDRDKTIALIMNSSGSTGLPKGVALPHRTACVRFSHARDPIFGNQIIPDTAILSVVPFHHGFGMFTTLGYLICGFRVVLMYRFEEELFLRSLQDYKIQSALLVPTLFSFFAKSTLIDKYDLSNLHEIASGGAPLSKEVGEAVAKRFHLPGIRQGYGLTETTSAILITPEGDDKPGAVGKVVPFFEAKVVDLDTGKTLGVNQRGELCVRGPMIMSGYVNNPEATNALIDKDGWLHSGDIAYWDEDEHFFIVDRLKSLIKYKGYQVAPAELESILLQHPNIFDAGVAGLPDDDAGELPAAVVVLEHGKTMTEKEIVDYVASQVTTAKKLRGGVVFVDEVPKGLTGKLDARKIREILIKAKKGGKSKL
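Luminescence read by CCD imaging after purified firefly luciferase (10nM final) was added to substrate buffer holding 10uM D-luciferin and 10uM ATP, pH 7.5, pre-dosed with compound.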
HEK293 tox – Cytotoxic Profiling in HEK 293 Cell Line of Diverse Libraries Using Quantitative High-Throughput Screening | AID 1345083, 2018 | HEK 293 viability, ATP luminescence (CellTiter-Glo), 48-72 h | Potency, µM (top dose mostly 115 µM), for inactives: at the highest dose activity change, negative = cytotoxicity, hits mostly inhibitors | hit rate 6.6% among 94,000; further: nearly all actives have a fitted effect of over 60% in size
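ATP-coupled CellTiter-Glo luminescence served as viability read-out, recorded 10 min after reagent addition at room temperature. HEK 293 cells, 250 cells/well, had been incubated with pintool-transferred compound for 48 or 72 hr at 37 degree Celsius.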
* hit, by the source's call; i = inactive; ? = inconclusive; / = no result given; ! = not confirmed by another sample; [ ] = dose if it differs, or a comment. Unless noted, the call rests on the fitted dose curve; in most records, active means well fitted curve in the direction sought with a large enough effect; inconclusive means small, poorly fitted or top-dose-only effect, or another doubt; inactive means no such curve, though single readings can be large; an effect the other way counts as inactive or inconclusive. On the % scale 0 is the no-effect control and ±100 the full control effect; potency means the concentration at half of the fitted maximal effect.

SMILES	NPR1 antag	3T3 cytotox	Luciferase inh	HEK293 tox
COc1ccc(NC(=O)C2(C)CCc3cnc(Nc4ccccc4)nc32)cn1 (stereo not drawn)	-19%[70.6 µM]	?	i	100µM*
CC(=O)Nc1ccc(CN2C(=O)OC3(CCN(Cc4ccc(C#N)cc4)CC3)C2(C)c2ccccc2)cc1 (stereo not drawn)	-14%	-28%	i	?
CC(=O)NC[C@@H]1C=C(C)[C@H](Cc2nc3ccccc3n2C)C[C@H]1C(C)C	?	79µM*	i	35µM*
CCC1(N2CCN(C(=O)Nc3ccc(Cl)cc3C)CC2)CCN(C(=O)NC)C1 (stereo not drawn)	-8%	-20%	i	?
Cc1nn2c(c1-c1cccnc1N1CCOCC1)N(Cc1ccc3c(c1)CCO3)CCC2	-19%[70.6 µM]	45µM*	i	-23%[172 µM]
CCOc1ccccc1NC(=O)CN1C(=O)NC(c2ccc(Cl)cc2)C2=C1COC2=O (stereo not drawn)	-2%	?	i	?
COc1cccc(C(=O)N2CCN(C(=O)c3nc4cccnc4n(Cc4ccccc4OC)c3=O)CC2)c1	/	-5%	/	i
COc1cc(F)ccc1-c1nc(N2CCOCC2)cc2c1CN(c1ccccc1)C2=O	1%[70.6 µM]	-25%[138 µM]	71µM*	?
CN(C(=O)Nc1ccc(Cl)cc1)C1CCCc2ccccc21 (stereo not drawn)	-6%[70.6 µM]	?	28µM*	89µM*
Cn1c2c(c3ccccc31)CN(C(=O)Nc1ccc(Cl)cc1Cl)CC2	-19%	?	25µM*	?
CCCCn1c(=O)c(C(=O)N2CCN([S+](=O)([O-])c3cccs3)CC2)nc2cccnc21	/	-3%	/	i
CN1CC(=O)N(C2CCC2)Cc2c1ncnc2N1CCCCC1	/	-13%	/	-4%
COC(=O)C1=C(C)N=C2SC=C(CC(=O)NCc3ccccc3)N2C1c1ccccc1C (stereo not drawn)	-5%	?	i	45µM*
O=C(C1CCCN1[S+](=O)([O-])c1ccccc1)N1CCC(N2Cc3cccn3C2=O)CC1 (stereo not drawn)	/	-29%	/	-7%
CC(C)c1nc2cc(C(=O)N3CCCC(c4ccccc4)C3)ccc2o1 (stereo not drawn)	8%	?	i	?
Cc1cc(C)cc(-c2ccc(CN3CCCC(NC(=O)Nc4ccccc4)C3)cc2)c1 (stereo not drawn)	/	10µM*	/	?
O=C(c1cc(Cl)ccc1F)N1CCN(c2cc(-c3ccccc3)[nH]n2)CC1	-20%	?	i	?
O=S(=O)(Cc1ccccc1)N1CCCC(Cc2noc(-c3cnccn3)n2)C1 (stereo not drawn)	0%	i	i	1%
Cc1ccc(-c2cccc(CN)c2)cc1Cl	/	28µM*	/	?
Cc1ccc(-c2cc(N3CCCN(C(=O)Cc4ccccc4Cl)CC3)n[nH]2)cc1C	-3%	40µM*	?	?
CCOc1ccc(CN2CCCC(CO)(CCc3ccccc3)C2)cc1CO (stereo not drawn)	5%	?	i	?
COc1cccc(CN2C(=O)OC3(CCN(Cc4c[nH]c5ccccc45)CC3)C2(C)c2cccnc2)c1 (stereo not drawn)	-1%	32µM*	i	?
COc1ccc(Cl)cc1S(=O)(=O)N1CCC(OC2CCN(C)CC2)CC1	0%	-26%	i	?
Cc1nc(C2CC23CCN(S(C)(=O)=O)CC3)no1 (stereo not drawn)	/	?	/	-3%
C[C@@H](NC(=O)c1cccn1C)c1c(-c2ccc(F)cc2)noc1C(=O)O	-5%[70.6 µM]	-10%[138 µM]	i	-9%[172 µM]
SMILES	NPR1 antag	3T3 cytotox	Luciferase inh	HEK293 tox
Cc1cc(Cl)ccc1OCC(=O)N1CCC2(CC1)CC(O)CCO2 (stereo not drawn)	-1%	-9%	i	-25%
COc1ccc(-c2noc([C@@H]3CCCN3C(=O)Cc3ccccc3OC)n2)cc1	5%	-28%	i	?
O=C(c1nccc2ccccc12)N1CCc2c(nc(-c3ccc(F)cc3)[nH]c2=O)C1	-12%	14µM*	i	?
CN(Cc1ccccc1)C(=O)Cc1cccn1-c1ccc(F)cc1	-20%	-12%	i	?
CCc1cc(=O)n(CC(=O)Nc2ccc(OC)cc2)c(-c2cccc(F)c2)n1	?	?	i	?
O=C(C1CC1)N1CCN(c2ccnc3ccnn23)CC1	/	-3%[138 µM]	/	4%[172 µM]
CCc1cccc(NC(=O)Cn2c(-c3ccccc3)nc(C)c(CCO)c2=O)c1	-14%	?	i	?
Cc1nc(C)c(C(=O)N2Cc3ccccc3OC3(CCN(C(C)C)CC3)C2)s1	/	-22%	/	-6%
Cc1ccc(Nc2ccnc(N3CCCC(C(=O)NCCCc4ccccc4)C3)n2)cc1 (stereo not drawn)	/	?	/	5µM*
Cn1cccc1CN1CCC2(C1)C(=O)Nc1ccccc12 (stereo not drawn)	6%[70.6 µM]	100µM*	i	?
O=C(Nc1cccc(-n2cccn2)c1)C1CCCN1C(=O)CCn1cccn1 (stereo not drawn)	0%	-8%	i	-6%
CC(C)[C@@H]1CN(S(=O)(=O)c2ccc(Cl)cc2Cl)C[C@H]1N(C)C	-7%	?	i	?
O=C(C1CC1)N1CCC2(CC1)CC(Cc1nc(-c3ccncc3)no1)CCO2 (stereo not drawn)	?	?	i	45µM*
O=C(NCc1ccc(F)cc1)c1cc(-c2ccc(Cl)cc2Cl)c2nncn2n1	/	45µM*	/	89µM*
O=C(C1CN(c2ccccc2)C(=O)N1)N1CCOCC1 (stereo not drawn)	0%[70.6 µM]	4%[138 µM]	i	-4%[172 µM]
COc1ccc(-c2ccc3ncc(Nc4ccnc(N5CCOCC5)c4)n3n2)cn1	3%[70.6 µM]	22µM*	i	28µM*
O=C(c1cc2ccccc2[nH]1)N1CCNc2cnc(Nc3ccccc3)nc2C1	?	?	?	79µM*
O=C(NCc1nnc2c(-c3nc(C4CC4)no3)cccn12)c1cc(F)ccc1Cl	7%	-9%	i	?
O=C1CC(c2ccccc2)N(Cc2ccc(F)c(F)c2)CCCCCN1 (stereo not drawn)	-21%	40µM*	i	?
O=C(NCC1CC1)c1ccc2nnc(C3CCCC3)n2c1	/	-9%[138 µM]	/	2%[172 µM]
OC(c1cccc(C(F)(F)F)c1)c1nc(Nc2cccc(Cl)c2)n[nH]1 (stereo not drawn)	?	50µM*	i	63µM*
CCCCCNC(=O)C1CCCN1Cc1ccc(-c2cccc(OC)c2)cc1 (stereo not drawn)	/	40µM*	/	22µM*
CCOCCNC(=O)C1CCN(C(=O)c2ccc(-c3cncnc3)cc2)CC1	/	-21%	/	-13%
O=C(NC1CCN(c2cc(-c3ccc(Cl)cc3)[nH]n2)CC1)c1ccc2[nH]ccc2c1	-22%	35µM*	i	40µM*
COc1ccc(NC(=O)Cn2c(N3CCc4ccccc4C3)nc(C)cc2=O)cc1Cl	-6%	35µM*	i	40µM*

Source: PubChem BioAssay (National Center for Advancing Translational Sciences (NCATS))
